# Test results: PubChem BioAssay (NCI)
# This is part of a sample that, as a whole, favours compounds with a hit. Of some 83,000 tested, about 20% had one in any assay.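 For each line, cells grew in 96-well plates with the test compound present at a single concentration for 48 hours.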 A number with no mark means an inactive call. Calls of active or inactive are those of the source. How the source made its calls: active means growth percent below 10; inactive means the rest.
# Key:
# Assay in all cases: NCI-60 one-dose screen, 48 h (100 = growth as untreated, 0 = no growth, -100 = all killed)
# Details in all cases: 10 µM unless noted
# [1] = test system: DU-145 prostate
# [2] = test system: K-562 leukemia
# [3] = test system: MALME-3M melanoma
# [4] = test system: MDA-MB-231 breast
# [5] = test system: RXF 393 renal
# [6] = test system: SF-268 CNS
# [7] = test system: SF-295 CNS
# [8] = test system: SF-539 CNS
# [9] = test system: UACC-257 melanoma
# [10] = test system: M14 melanoma
# [11] = test system: HCT-15 colon
# [12] = test system: HT29 colon
# [13] = test system: SNB-75 CNS
# [14] = test system: SNB-19 CNS
# [15] = test system: U251 CNS
# [16] = test system: PC-3 prostate
# [17] = test system: SK-MEL-5 melanoma
# [18] = test system: UACC-62 melanoma
# [19] = test system: LOX IMVI melanoma
# [20] = test system: SK-MEL-28 melanoma
SMILES,growth [1],growth [2],growth [3],growth [4],growth [5],growth [6],growth [7],growth [8],growth [9],growth [10],growth [11],growth [12],growth [13],growth [14],growth [15],growth [16],growth [17],growth [18],growth [19],growth [20]
CC1CC(C(C)(C)C)C(=O)C(C(C)(C)C)C1 (stereo not given),112%,102%,105%,109%,112%,103%,105%,101%,102%,118%,97.8%,93.4%,105%,106%,105%,108%,105%,100%,106%,116%
C[C@H](NC(=O)[C@@H]1CSSC[C@@H](NC(=O)c2nc3ccccc3cc2O)C(=O)NCC(=O)N1C)c1ccccc1,32.2%,-30.9% (active),49.9%,-39.5% (active),-27.4% (active),17.6%,77.6%,5.09% (active),60.9%,0.586% (active),42.1%,-28.2% (active),80.3%,35.4%,-7.49% (active),54.7%,0.825% (active),16.7%,-74.5% (active),33.9%
Cc1occc1-c1n[nH]c(=S)n1N1C(=O)CSC1=S,108%,103%,98%,101%,112%,97%,101%,98.5%,109%,102%,101%,105%,80.9%,97%,100%,97.2%,101%,91.4%,94.1%,106%
CCC1(C2CCCC2)NC(=O)NC1=O (stereo not given),101%,102%,97.5%,95.6%,97.2%,95.8%,111%,86.3%,105%,102%,92.3%,94.6%,93.9%,98.5%,106%,101%,101%,99.7%,79.7%,98.4%
CCCCCCN(CCCCCC)c1ccc(/C=C2/SC(=O)N(c3nc(N4CCCC4)nc(N4CCCC4)n3)C2=O)c(C)c1,77.3%,37.5%,71.5%,85.7%,84.7%,73.2%,56.7%,114%,72.6%,69.3%,57.9%,51.8%,83.3%,84.4%,53.9%,53.2%,58.6%,52.7%,71.8%,74.3%
O=C1Nc2ccc(F)cc2C12Nc1cc(Cl)ccc1S2 (stereo not given),101%,48.6%,88.6%,88.1%,110%,100%,89.8%,93.8%,109%,90.9%,82.3%,103%,70.9%,92.1%,94.6%,57.3%,83.4%,75.4%,85.6%,118%
CC(C)=C[C@@H]1c2c(c3ccccc3n(C)c2=O)O[C@H]2c3c(c4ccccc4n(C)c3=O)OC(C)(C)[C@@H]12,106%,56.1%,99.4%,85.8%,88.9%,86.1%,65.5%,81.2%,82.2%,98.9%,65.4%,77.9%,60.6%,99.2%,84.5%,6.54% (active),61.5%,65.6%,67%,104%
CC1(C)CC(=O)CC2(C1)N=C(N)Nc1nc3ccccc3n12 (stereo not given),115%,103%,104%,96.5%,104%,107%,108%,105%,106%,110%,98.2%,91.6%,82.3%,99.2%,104%,95.7%,97.4%,95.9%,94.9%,101%
CCOC(=O)C/C(C)=N\NC(=O)c1ccncc1,107%,93.2%,83.8%,102%,72.3%,101%,92.9%,97.7%,107%,106%,108%,100%,107%,87.7%,107%,96.5%,104%,88.1%,105%,116%
COc1cccc(-c2nn(-c3ccccc3)cc2-c2ccnc(NCCNC(=O)c3ccccc3)c2)c1,74.5%,38.2%,95.7%,55.3%,79.9%,78.3%,62.1%,96.9%,49.7%,55.3%,50.5%,15.9%,71.1%,72.3%,47.9%,37.7%,34.5%,57.2%,68.7%,88.3%
CC1OC(O[C@H]2/C=C/C=C/C=C/C=C/C=C/C=C/C=C/[C@H](C)[C@@H](O)[C@@H](C)[C@H](C)OC(=O)CC(O)CC(O)CCC(O)C(O)CC(O)C[C@]3(O)C[C@H](O)C(C(=O)O)C(C2)O3)C(O)[C@H](N)C1O (stereo not given in full),-29.9% (active),91.8%,-66% (active),58.7%,-64.4% (active),-70.4% (active),65%,17.2%,-76% (active),16.3%,76.7%,36.8%,57.8%,40.2%,-57.1% (active),-54.6% (active),35.9%,-13% (active),-12% (active),-65.8% (active)
CC(C)(C)CC(C)(C)Nc1c(-c2ccncc2)nc2cnccn12,106%,98.4%,110%,95%,93.8%,98.6%,101%,93.8%,103%,100%,97.9%,93%,80.4%,97.3%,99.2%,97.7%,99.4%,92.9%,98.8%,112%
O=C1/C(=C\c2c[nH]c3ccccc23)c2ccccc2N1c1c(Cl)cccc1Cl,14.5%,-0.66% (active),-16.8% (active),-2.7% (active),-43.5% (active),23.7%,-47.9% (active),-59.9% (active),23.6%,-86.3% (active),5.59% (active),-29.6% (active),39.2%,37%,-34% (active),2.68% (active),-39.2% (active),-58.6% (active),-100% (active),-30.6% (active)
c1c[nH]c(CNC2CCCCC2)c1,106%,103%,106%,129%,119%,101%,105%,114%,119%,104%,104%,105%,108%,119%,102%,81.6%,118%,110%,89.7%,120%
CN(C)CC1C(=O)O[C@H]2[C@H]1CC/C(COC(=O)c1cc3ccccc3[nH]1)=C\CC[C@@]1(C)O[C@@H]21 (stereo not given in full),-17.7% (active),-11.4% (active),-44.2% (active),-41.2% (active),-72.2% (active),-59.7% (active),32.4%,-37.7% (active),-86% (active),-62.3% (active),-57.9% (active),-75.7% (active),-59.6% (active),49.5%,-60.9% (active),-23.7% (active),-98.6% (active),-52% (active),-92.7% (active),-59.1% (active)
Cc1cc[c-]cc1.Fc1c[c-]c(-c2ccccn2)c(F)c1.[Pt+2].c1ccc(P(C[PH+](c2ccccc2)c2ccccc2)c2ccccc2)cc1,17.5%,8.02% (active),-15.8% (active),-9.05% (active),23.1%,9.02% (active),6.93% (active),21.5%,-12.1% (active),22%,47%,16.9%,4.48% (active),17.5%,12.9%,11.2%,-94.9% (active),9.82% (active),18.5%,36.4%
Cn1c(-c2c(N)n(Cc3ccc(C(F)(F)F)cc3)c3nc(C#N)c(C#N)nc23)nc2ccccc21,-4.79% (active),-30.7% (active),-23.9% (active),-13.2% (active),4.46% (active),43.3%,-27.5% (active),8.23% (active),6.78% (active),16.2%,12.5%,9.72% (active),15.1%,21.3%,5.09% (active),-26.6% (active),-10.4% (active),18.6%,2.4% (active),28.8%
NCCCNc1nc2ccccc2c2c(=O)c3cccc(Cl)c3sc12,-14.3% (active),-21.1% (active),41.6%,-18.3% (active),29.5%,26.5%,26.8%,66.3%,72.8%,-46.4% (active),-79.6% (active),-63.2% (active),41.7%,49.8%,-51.7% (active),43.8%,60.3%,51.4%,-90% (active),53.2%
COc1cccc(-c2nn(-c3ccccc3)cc2-c2ccnc(NCCNC(=O)Nc3ccccc3)c2)c1,65.9%,28.2%,77.8%,47.9%,63.5%,60.9%,54.4%,83.6%,42.9%,35.7%,39.3%,29.6%,67.7%,66.5%,36.8%,30.8%,46.1%,51.5%,44.4%,77.7%
COc1ccc(-c2[nH]c(=S)n(C(CC3(C)NCC(=O)N3n3c(-c4ccccc4)cc(C)nc3=S)c3ccc(OC)cc3)c(=O)c2Br)cc1 (stereo not given),66.6%,14.8%,90.2%,79.9%,65.5%,75.6%,61.9%,58.4%,88.9%,70.9%,39.9%,40.6%,3.88% (active),55.6%,55.8%,66%,79.5%,50.6%,41.3%,83.6%
COC(=O)[C@]12CC[C@@H](C)[C@H](C)[C@@H]1C1=CC[C@@H]3[C@@]4(C)C(C=O)=C[C@@](C)(COC(=O)c5ccco5)[C@@H]4C(=O)C[C@@]3(C)[C@]1(C)CC2,42%,22.7%,-17% (active),39.4%,47.6%,44.9%,34.4%,57.7%,-38.9% (active),6.34% (active),25.2%,29.9%,34.8%,39.7%,33.9%,11.1%,-84.8% (active),-23.8% (active),26.6%,24.9%
Cc1ccc(Nc2ccc(Nc3ccc(C)cc3)c3c2C(=O)c2cccc(O)c2C3=O)cc1,114%,94.3%,120%,88.7%,110%,104%,126%,105%,105%,104%,100%,117%,93.8%,104%,104%,78.9%,95.9%,87.1%,91.5%,118%
CN(C)CCCn1c(=O)c2ccccc2c2ccccc21,44.1%,88.1%,100%,67%,74.7%,68.2%,83.3%,85.6%,93.8%,87.8%,64.7%,50%,85.9%,73.4%,87.9%,70%,79.7%,82.2%,56.5%,103%
N#Cc1nc2c(S(=O)(=O)c3ccc(Cl)cc3)c(N)n(Nc3cccc(Cl)c3)c2nc1C#N,16.2%,25.9%,25.3%,58.8%,46.3%,53.8%,48.9%,38.9%,47.9%,79%,91.2%,69.5%,55.9%,64.6%,40%,-56.8% (active),42.8%,49.2%,61.3%,26.1%
CN(C)c1ccc(-c2ccc3[nH]c(=O)nc(-c4ccccc4)c3c2)cn1,65.1%,7.91% (active),51.2%,44.6%,64.5%,55.5%,39.5%,28.3%,80.8%,13.7%,28.1%,14.1%,27.9%,50.4%,38.1%,47.2%,39.6%,48.5%,38.5%,55.8%
CCN(CC)CCCC(C)Nc1c2ccc(Cl)cc2nc2ccc(O)cc12 (stereo not given),41.3%,-3.7% (active),51.2%,47.4%,-19.9% (active),58.5%,61%,15.6%,-58.4% (active),14.2%,42.3%,48.2%,35.3%,44.8%,32.5%,48.7%,34.7%,82.3%,0.124% (active),57.5%
O=C(NC(CSSCC(NC(=O)c1ccccc1)C(=O)O)C(=O)O)c1ccccc1 (stereo not given),114%,96%,109%,110%,116%,99.4%,106%,102%,102%,98.9%,99.8%,103%,102%,107%,104%,95.8%,108%,99.6%,95.7%,118%
O=C(O)c1ccc2c(c1Cl)C(=O)c1ccccc1C2=O,107%,73.7%,132%,112%,165%,113%,108%,102%,109%,103%,95.9%,87.5%,73.1%,98.8%,99.1%,116%,102%,97.7%,97.2%,107%
COC1=C(OC)C(=O)C(OC)=C(OC)C1=O,101%,87.2%,101%,46.3%,95%,94.4%,97.7%,114%,107%,105%,108%,104%,106%,99%,105%,95.5%,105%,102%,90.7%,105%
NC(=O)c1ccc[n+](Cc2ccc(Cl)cc2Cl)c1,111%,92.9%,100%,103%,118%,103%,111%,105%,72%,94.5%,105%,91.3%,102%,101%,89.6%,88.9%,97.6%,93.2%,95.8%,108%
